From PubChem
An excerpt weighted towards active compounds, which were near 8.1% of everything screened.
MCF10A rereplic: inducers of DNA re-replication in MCF 10A breast cells | MCF 10A DNA re-replication, Hoechst nuclear intensity, 48 h | 350,000 tested, 2.9% active | Potency, µM (series often up to 46.1 µM), inactives show at the top dose activity, positive = re-replication, usual class: activators; note: % of control where 0% means no effect; nearly all actives have a fitted effect of over 50% in size
SW480 rerep: induces DNA re-replication in SW480 colon adenocarcinoma cells; SW480 DNA re-replication, Hoechst DNA content imaging, 48 h; Potency, µM (highest dose often 46.1 µM), inactives show at the highest dose re-replication activation, hits mostly activators; 340,000 tested, 1.8% active; note: % of control where 0% means no effect; nearly all actives have a fitted effect of over 55% in size
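DNA re-replication was detected as more nuclei of elevated Hoechst intensity after 48 hr exposure to compound (23 nL pinned per well of 250 cells).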
KB-V1 MDR tox: KB-V1 MDR subline cytotoxicity. Potency, µM (titrated, usually from 46.1 µM), actives largely listed as cytotoxic. KB-V1 MDR cells viability, CellTiter-Glo, 72 h. 400,000 tested, 3.4% active; note: % is set by controls: 0 for no effect and ±100 for the full control effect; nearly all actives have a fitted effect of over 60% in size
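Cytotoxicity toward P-gp-expressing KB-V1 cells was determined as loss of CellTiter-Glo luminescence after 72 h at 37 degrees C. Compounds were tested in quantitative HTS format across a concentration range, with curves fitted to normalized data.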
KB-3-1 cytotox: kills parental KB-3-1 adenocarcinoma cells | Potency, µM (top dose mostly 46.1 µM), usual class: cytotoxic | KB-3-1 viability, CellTiter-Glo ATP luminescence, 72 h | AID 1347075 | 400,000 tested, 1.4% active; note: % is set by controls: 0 for no effect and ±100 for the full control effect; nearly all actives have a fitted effect of over 60% in size
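Screening of KB-3-1 cells (DMEM, 10% FBS, phenol-red free) ran from lowest to highest compound concentration; after 72 h at 37 °C viability was read luminescently and curves fitted.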
ELG1 repair inh: inhibitors of ELG1-dependent DNA repair in HEK293T cells; HEK293T ELG1-luciferase reporter, luminescence, 16 h; DNA damage induced by 5-fluorouridine; Potency, µM (doses to about 46.1 µM), for the others: top-dose activity change, negative = inhibition, usual class: inhibitors; 330,000 tested, 2.3% active; AID 504467; note: % is set by controls: 0 for no effect and ±100 for the full control effect; nearly all actives have a fitted effect of over 55% in size
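DMSO vehicle served as the neutral condition. Each well held 2,000 cells given 5-fluorouridine plus compound; after 16 hr at 37 °C/5% CO2, ONE-Glo was added and luciferase measured 30 min later.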
Active calls of the source: *. Calls come from the whole dose curve; as a rule, active = well fitted curve in the direction sought with a large enough effect; inconclusive = small, poorly fitted or top-dose-only effect, or another doubt; inactive = no such curve, though single readings can be large; an effect the other way counts as inactive or inconclusive. Potency is the fitted concentration of half-maximal effect.

`O=C(Cc1ccc(Cl)cc1)Nc1ncc([N+](=O)[O-])s1` gave MCF10A rereplic inconclusive, SW480 rerep -4.5%, KB-V1 MDR tox inconclusive, KB-3-1 cytotox inactive and ELG1 repair inh inconclusive.
For Cc1ccc(Sc2nc3ccc(C)cn3c(=O)c2/C=N/O)cc1 the results were MCF10A rereplic 16.4µM*, SW480 rerep inconclusive, KB-V1 MDR tox inactive, KB-3-1 cytotox inactive and ELG1 repair inh 5.0%.
For COc1ccc(-c2c(C#N)c(SCC(=O)Nc3ccc(C)cc3)nc(C)c2C(=O)Nc2ccccc2)cc1 the results were KB-V1 MDR tox inactive and KB-3-1 cytotox inactive.
Screening CN(C)c1oc(-c2ccco2)nc1S(=O)(=O)c1ccc(Br)cc1 returned MCF10A rereplic 4.7%, SW480 rerep -2.3%, KB-V1 MDR tox 4.61µM*, KB-3-1 cytotox inactive and ELG1 repair inh -0.4%.
Screening COc1ccc(OC)c(NC(=O)c2ccc(CN3CCc4ccccc4C3)cc2)c1 returned MCF10A rereplic inconclusive, SW480 rerep 2.5%, KB-V1 MDR tox inactive, KB-3-1 cytotox inactive and ELG1 repair inh -8.7%.
For COc1ccc2c(c1)C(=O)[C@@H](O)[C@H](c1ccc(OC)c(Br)c1)O2 the results were MCF10A rereplic inconclusive, SW480 rerep 11.6µM*, KB-V1 MDR tox inactive, KB-3-1 cytotox inconclusive and ELG1 repair inh inconclusive.
N#Cc1ccc(-c2ccccc2)nc1SCC(=O)c1cccc(Cl)c1 was read as MCF10A rereplic 14.1µM*, SW480 rerep 0.0%, KB-V1 MDR tox inactive, KB-3-1 cytotox inactive and ELG1 repair inh 18.4%.
For O=C(CN1C(=O)NC(c2ccccc2)(c2ccccc2)C1=O)NCc1ccccc1 the results were MCF10A rereplic -8.1%, SW480 rerep 3.5%, KB-V1 MDR tox inactive, KB-3-1 cytotox inactive and ELG1 repair inh 13.2%.
For CC(C)=CCc1cc([C@@H]2COc3c(ccc4c3C=CC(C)(C)O4)C2)c(O)cc1O the results were MCF10A rereplic 5.17µM*, SW480 rerep 4.7%, KB-V1 MDR tox inactive and KB-3-1 cytotox inactive.
Screening CC(=O)c1ccc(NS(=O)(=O)c2ccccc2)cc1 returned MCF10A rereplic 2.5%, SW480 rerep -0.4%, KB-V1 MDR tox inactive, KB-3-1 cytotox inactive and ELG1 repair inh inconclusive.
For COCCn1c(=N)c(S(=O)(=O)c2ccc(Br)cc2)cc2c(=O)n3ccccc3nc21 the results were MCF10A rereplic -10.6%, SW480 rerep -7.8%, KB-V1 MDR tox inactive, KB-3-1 cytotox inactive and ELG1 repair inh inconclusive.
`O=C(COc1ccccc1C(=O)Nc1ccccc1)Nc1ccccc1Br` gave KB-V1 MDR tox inactive and KB-3-1 cytotox inactive.
`O=C(NCCC1=CCCCC1)c1coc(=O)c(Br)c1` gave MCF10A rereplic 11.6µM*, SW480 rerep 9.2µM*, KB-V1 MDR tox inconclusive, KB-3-1 cytotox inconclusive and ELG1 repair inh -4.4%.
Screening CCCCCCCc1c(O)nc(SCC(=O)O)[nH]c1=O returned MCF10A rereplic 0.7%, SW480 rerep -5.0%, KB-V1 MDR tox inactive, KB-3-1 cytotox inactive and ELG1 repair inh -6.5%.
`C[n+]1ccn(CC(=O)c2cccs2)c1` gave MCF10A rereplic 0.9%, SW480 rerep 12.9%, KB-V1 MDR tox inactive, KB-3-1 cytotox inactive and ELG1 repair inh -2.1%.
Screening COc1ccc2c(c1)CCc1c(C(=O)NCCN3CCOCC3)noc1-2 returned MCF10A rereplic -1.6%, SW480 rerep 2.3%, KB-V1 MDR tox 11.6µM*, KB-3-1 cytotox inactive and ELG1 repair inh 3.5%.
For CCCCNCc1cc(Cl)c(OCCC)c(OCC)c1 the results were MCF10A rereplic 5.8%, SW480 rerep inconclusive, KB-V1 MDR tox 16.4µM*, KB-3-1 cytotox inactive and ELG1 repair inh -4.2%.
Cc1ccc(OCCCC(=O)Nc2nnc(C3CCCO3)s2)c(C)c1 (stereo not drawn) was read as MCF10A rereplic 1.3%, SW480 rerep -11.0%, KB-V1 MDR tox inconclusive, KB-3-1 cytotox inactive and ELG1 repair inh 1.4%.
COC(=O)c1ccc(CC(=O)c2c(C)cc(O)cc2O)o1 was read as MCF10A rereplic -1.0%, SW480 rerep -1.0%, KB-V1 MDR tox inactive, KB-3-1 cytotox inactive and ELG1 repair inh -3.6%.
For Cc1ccc(S(=O)(=O)N2CCCCC2CCNC(=O)C(=O)NCc2ccncc2)cc1 (stereo not drawn) the results were MCF10A rereplic 6.9%, SW480 rerep -3.7%, KB-V1 MDR tox inconclusive, KB-3-1 cytotox inactive and ELG1 repair inh inconclusive.
For CCN(CC)S(=O)(=O)c1ccc(C)c(NC(=O)Cn2cnc3cc([N+](=O)[O-])ccc3c2=O)c1 the results were MCF10A rereplic -0.9%, SW480 rerep -11.0%, KB-V1 MDR tox inactive, KB-3-1 cytotox inactive and ELG1 repair inh 16.4µM*.
`COc1cc(CN2CCN(S(=O)(=O)c3ccc(NC(C)=O)cc3)CC2)cc(OC)c1O` gave MCF10A rereplic -4.8%, SW480 rerep -4.6%, KB-V1 MDR tox inactive, KB-3-1 cytotox inactive and ELG1 repair inh -13.1%.
COC(=O)c1ccc(C)c(NS(=O)(=O)c2ccc3c(c2)OCCO3)c1 was read as MCF10A rereplic 0.0%, SW480 rerep -1.5%, KB-V1 MDR tox 1.16µM*, KB-3-1 cytotox 2.31µM* and ELG1 repair inh inconclusive.
For O=c1ccc(-c2ccccc2)nn1Cc1ccccc1 the results were MCF10A rereplic -4.6%, SW480 rerep 5.4%, KB-V1 MDR tox inactive and KB-3-1 cytotox inactive.
`CC(C)NC(=O)CCCc1ccccc1` gave MCF10A rereplic 11.8%, SW480 rerep -5.2%, KB-V1 MDR tox inactive, KB-3-1 cytotox inactive and ELG1 repair inh inconclusive.
For Cc1nc(NC(C)C)c2cnn(CCc3ccccc3)c2n1 the results were MCF10A rereplic 20.6µM*, SW480 rerep 3.8%, KB-V1 MDR tox inconclusive, KB-3-1 cytotox inactive and ELG1 repair inh inconclusive.
For CN1C2=NCCN2C(=O)c2cc(Cl)ccc21 the results were MCF10A rereplic 2.8%, SW480 rerep inconclusive, KB-V1 MDR tox inactive, KB-3-1 cytotox inactive and ELG1 repair inh -2.5%.
Screening CCOC(=O)c1c(C)nc2sc3c(=O)n(-c4ccc(C(C)=O)cc4)nnc3c2c1-c1ccc(OC)cc1 returned MCF10A rereplic -4.4%, SW480 rerep 1.0%, KB-V1 MDR tox inconclusive, KB-3-1 cytotox inactive and ELG1 repair inh inconclusive.
O=C1COc2ccc(-c3csc(=Nc4ccc(OC(F)F)cc4)n3CC3CCCO3)cc2N1 (stereo not drawn) was read as MCF10A rereplic 16.4µM*, SW480 rerep inconclusive, KB-V1 MDR tox 2.91µM*, KB-3-1 cytotox inconclusive and ELG1 repair inh inconclusive.
CSc1nc(NCC(C)C)nc(N2CCOCC2)n1 was read as MCF10A rereplic 1.8%, SW480 rerep -6.9%, KB-V1 MDR tox inactive, KB-3-1 cytotox inactive and ELG1 repair inh 1.2%.
